From PubChem BioAssay (NCATS)
Results filed as inconclusive are left out. Where a call stands in place of a potency, no number is given. Activity calls are given as the source filed them. Calls follow the shape of the dose curve; as a rule, active = well fitted cell-killing curve with a large enough effect; inconclusive = small, poorly fitted or top-dose-only effect, or effect the other way; inactive = no such curve, though single readings can be large or run the other way.

Columns and labels:
[1] = Viability qHTS for spleen associated tyrosine kinase inhibitor (SYKi) naive MV4-11 cells (AID 1963823); details: MV4-11 AML viability, CellTiter-Glo luminescence, 72 h; series mostly up to 45 µM; also: nearly all actives have a fitted effect of over 40% in size
Summary of the method: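 Cells: MV4-11, SYK inhibitor naive, 500 per well. Treatment: library compounds, 72 hr, 37 C, 5% CO2. Read-out: CellTiter-Glo luminescence after 10 min RT.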

[2] = Viability qHTS for spleen associated tyrosine kinase inhibitor (SYKi) drug resistant MV4-11 cells (AID 1963824); details: SYKi-resistant MV4-11 viability, CellTiter-Glo, 72 h; series mostly up to 45 µM; also: nearly all actives have a fitted effect of over 35% in size
Summary of the method: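 SYK inhibitor-resistant MV4-11 AML cells, 500 per well, added to predispensed compounds and incubated 72 hr at 37 C, 5% CO2. Viability measured by CellTiter-Glo luminescence after 10 min at room temperature.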
Potency is read from the fitted curve at half-maximal effect.

| SMILES | Potency [1] | Potency [2] |
| --- | --- | --- |
| CO[C@@H]1[C@H](O)[C@@H](O[C@@H]2C[C@H]3CC[C@@H]4C(CC[C@]5(C)[C@@H](C6=CC(=O)OC6)CC[C@]45O)[C@@]3(C)[C@H](O)C2)O[C@H](C)[C@@H]1O (stereo not given in full) | 0.0632 µM (active) | 0.0282 µM (active) |
| O=C(O)P(=O)(O)O | inactive | inactive |
| COC(=O)C1(C)CCC(O)C2(C)c3c(O)cc(C(C)C)cc3C(O)C(OC(C)=O)C12 (stereo not given) | inactive | inactive |
| CCCCCOc1cc2c(cc1-c1cc(/C=C/C(=O)O)ccc1O)C(C)(C)CCC2(C)C | 20.6 µM (active) | 23.1 µM (active) |
| CC(C)=CCC[C@]1(C)C=Cc2c(O)c3c(c(CC=C(C)C)c2O1)O[C@]12C(=C[C@@H]4CC1C(C)(C)O[C@@]2(C/C=C(/C)C(=O)O)C4=O)C3=O | 0.517 µM (active) | 0.461 µM (active) |
| CN(C)[C@@H]1C(=O)C(C(N)=O)=C(O)[C@@]2(O)C(=O)C3=C(O)c4c(O)ccc(Cl)c4[C@@](C)(O)C3C[C@@H]12 (stereo not given in full) | inactive | inactive |
| C[C@@]12C[C@@H](c3ccoc3)OC(=O)C1CC[C@]1(C)[C@H]2[C@H]2C=C[C@]1(O)C(=O)O2 (stereo not given in full) | inactive | inactive |
| CC(=O)OC[C@]12C[C@H](OC(C)=O)C(C)=C[C@H]1O[C@@H]1[C@H](O)[C@@H](O)[C@@]2(C)[C@]12CO2 | inactive | inactive |
| Cc1c(C(=O)Nc2cccc(C(F)(F)F)c2)cc(-c2ccccc2)n1CCCN1CCOCC1 | 14.6 µM (active) | 16.6 µM (active) |
| C=C1[C@@]23C(=O)O[C@H](C)[C@]24O[C@@]2(C(=C)[C@]5(C=CC(=O)OC5(C)C)CC[C@]32C)[C@H](O)[C@@]1(C)OC4=O | inactive | inactive |
